The record followed here is PubChem BioAssay AID796 (Columbia University Molecular Screening Center, 2007).

The whole screen tested about 94,000 compounds, of which about 410 (0.44%) were called active.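 How the source made its calls: active means inhibition above about 30% together with a positive call from visual inspection of the well image (limit read from the data); inconclusive means inhibition above a set limit but visual check negative; inactive means inhibition not above a set limit, visual check negative.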 The entries come from a sample that favours actives as a whole.

The assay can be described thus: inhibitors of IL-1B driven NFkB p65 nuclear import, primary screen, imaging, HUVEC, IL-1B stimulus, high-content imaging (AID 796).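 Further: nuclear over cytoplasmic p65 intensity ratio measured by imaging; 0% = IL-1B stimulated DMSO wells and 100% = unstimulated DMSO wells.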 The note with it: HUVEC IL-1B NFkB p65 nuclear translocation imaging; at 2 µM; active compounds read high.
As to `CSCCC(C(=O)NC1=NCCS1)N1C(=O)c2ccccc2C1=O` (centres undefined), the inhibition (as a rule, the drop in the measured response relative to a control, in per cent) is -15.1% (inactive).
Regarding `Cc1occc1C(=O)NNC(=S)NCC(C)C`, the inhibition was -8.5% (inactive).
With `Cc1nc(C)c(C(=O)N(c2ccc(C)c(C)c2)C(C(=O)NCc2ccco2)c2ccccc2)s1` (centres undefined), the inhibition was -3.5% (inactive).
Regarding `C=CCn1c(COc2ccccc2C)nnc1SCC(=O)O`, the inhibition is -19.2% (inactive).
The value for `COc1ccc(/C=C(/NC(=O)c2ccc(C)cc2)c2nc3ccccc3[nH]2)cc1OC` was -9.9% (inactive).
Consider `COc1ccc(/C=N/Nc2nc3ccccc3o2)cc1OC`, for which the inhibition is 45.9% (active).
Turning to `O=C(/C=C/c1ccco1)Nc1ccc(Oc2ccccc2)cc1`, the inhibition is -2.7% (inactive).
As for `O=C(COc1ccc2ccccc2c1)N1CCN(C(=O)c2cccs2)CC1`, the inhibition was 12.1% (inactive).
Regarding `O=C(CSc1nc(C2CC2)nc2ccccc12)Nc1ccc2c(c1)OCCO2`, the inhibition was 4.6% (inactive).
The value for `COC(=O)c1ccc(CSc2ccc3nnc(-c4ccccc4)n3n2)o1` was -0.1% (inactive); that for `O=C(CSc1nnc(Cn2cnc3ccccc32)o1)c1ccccc1` was 98.8% (active); that for `CN(C)c1ccnc2sc3c(=O)n(-c4ccc(Cl)cc4)cnc3c12` was -8.3% (inactive).
For `Cc1ccc(S(=O)(=O)N(CC(=O)N/N=C/c2ccc(F)cc2)c2cccc3cccnc23)cc1`, the inhibition was 9.5% (inactive).
On to `O=[N+]([O-])c1ccccc1OCCCCN1CCCCC1`, for which the inhibition was 1.7% (inactive).
In the case of `Cc1ccc(S(=O)(=O)N(C)C2(C)CCS(=O)(=O)C2)cc1` (centres undefined), the inhibition was -19.1% (inactive).
The value for `Cc1noc(C)c1CSCC(=O)Nc1nc2ccc(Oc3ccccc3)cc2s1` was -3.4% (inactive).
For the compound `CCOC(=O)CNC(=O)CSc1nc2cccnc2n1CC`, the inhibition is -2.1% (inactive).
Take `CC(C)(C)NS(=O)(=O)CC12CCC(CC1=O)C2(C)C` (centres undefined): the inhibition was 12.7% (inactive).
As to `Cc1n[nH]c(=O)n1-c1ccc(Oc2ccccc2)cc1`, the inhibition was 3.9% (inactive).
In the case of `CC(=O)c1nn(-c2cccc(Br)c2)cc1C(=O)c1cccc2ccccc12`, the inhibition was -11.3% (inactive).
The value for `O=C(CSCc1ccc([N+](=O)[O-])cc1)NCCSCc1ccccc1` was 8.4% (inactive); that for `O=C(CSCc1c(Cl)cccc1Cl)NN1C(=O)c2ccccc2C1=O` was 7.6% (inactive); that for `COc1cc(C(=O)NC(=S)NCc2ccco2)cc(OC)c1OC` was -3.4% (inactive).
For `COc1ccccc1NC(=O)/C=C/C(N)=O` the value was 43.6% (active); for `CC(C)(C)NC(=O)COc1ccc(CNc2ccc3[nH]c(=O)[nH]c3c2)cc1`, 6.7% (inactive); for `CCC(C)NC(=O)c1ccccc1NC(=O)c1ccccc1N(C)S(C)(=O)=O` (centres undefined), -10.8% (inactive).
In the case of `O=S(=O)(c1cnccc1N1CCN(/N=C/c2ccc(Br)cc2)CC1)N1CCCCC1`, the inhibition is -15.8% (inactive).
With `Nc1ccc(-c2sc(N)nc2-c2ccccc2)cc1`, the inhibition is 1.6% (inactive).
Regarding `Fc1ccc(CNc2nc3ccccc3n3nnnc23)cc1`, the inhibition was -20.9% (inactive).
As to `CCc1ccccc1NC(=O)CSc1nnc([C@@H](NC(=O)OC(C)(C)C)C(C)CC)o1` (some centres undefined), the inhibition is -19.4% (inactive).
Consider `c1ccc(-n2nc3ccccc3n2)cc1`, for which the inhibition was 18% (inactive).
`COc1ccc(Cl)cc1NC(=O)CN(C)C(=O)CNC(=O)C12CC3CC(CC(C3)C1)C2`: the inhibition was -36% (inactive).
With `NS(=O)(=O)c1ccc(Nc2nc(-c3ccccc3)cs2)cc1`, the inhibition was 18.6% (inactive).
The value for `O=C(Nc1nnc(SCc2c(Cl)cccc2Cl)s1)C1CCCO1` (centres undefined) was 6.6% (inactive); that for `O=C(Oc1ccccc1C(=S)N1CCCCC1)c1cc([N+](=O)[O-])cc([N+](=O)[O-])c1` was -5.6% (inactive); that for `CCCCC(=O)N/N=C(\C)CC(=O)Nc1cc(Cl)ccc1OC` was -3.2% (inactive).
Take `N#Cc1ccc(-c2ccc(F)cc2)nc1Sc1ccccc1`: the inhibition is 0% (inactive).
With `Cc1cc(NC(=O)c2cccc(N3C(=O)CCC3=O)c2)no1`, the inhibition is -4.7% (inactive).
In the case of `Cc1ccccc1NC(=O)Cc1nnc(SCC(=O)N2CCN(c3ccccc3)CC2)n1C`, the inhibition was -36.6% (inactive).
As for `COc1ccc(C2CC(c3cccs3)=Nc3ccccc3S2)cc1OC` (centres undefined), the inhibition is -4% (inactive).
As to `Cc1ccccc1N1CCN(CCCOc2ccc3c(C)cc(=O)oc3c2)CC1`, the inhibition was -2.5% (inactive).
As for `Cc1cc(C)cc(N(C(C)C(=O)Nc2c(C)n(C)n(-c3ccccc3)c2=O)S(C)(=O)=O)c1` (centres undefined), the inhibition is 47.4% (active).
For `O=S1(=O)C=C(SCCN2CCCC2)c2ccccc21` the value was -1.4% (inactive).
`CN(C)/C=C(\C#N)C(=O)c1cccnc1Oc1cccc(F)c1`: the inhibition is -5.1% (inactive).
In the case of `O=S(=O)(c1ccc(Br)cc1)n1ccc2ccccc21`, the inhibition was 5.3% (inactive).
For `C=CCn1c(COc2ccccc2)nnc1SCC(=O)NCC(=O)OCC`, the inhibition was -6.1% (inactive).
On to `COc1ccc(C(=O)NN(C)c2nc(-c3ccccc3)cc(C)c2S(C)(=O)=O)cc1`, for which the inhibition was -10.1% (inactive).
Take `CN(NC(=O)c1ccccc1)c1nc2ccccc2nc1C(F)(F)F`: the inhibition is 12.5% (inactive).
With `COc1cccc(/C=N/NC(=O)c2cccc([N+](=O)[O-])c2)c1OS(=O)(=O)c1ccc(C)cc1`, the inhibition was 1.2% (inactive).
Turning to `COc1ccc(OC)c(S(=O)(=O)Nc2ccccc2F)c1`, the inhibition was -16.7% (inactive).
With `COc1ccc(NC(=O)CSc2nc(NS(=O)(=O)c3ccc(C)cc3)cc(=O)[nH]2)cc1`, the inhibition was 0.1% (inactive).
Turning to `Cc1ccc(NC(=S)Nc2ncccc2C)c(C)c1`, the inhibition was 8.4% (inactive).
The value for `Cc1cccc(NC(=O)CSc2nnc(CCCCCNC(=O)OC(C)(C)C)o2)c1C` was 55.4% (active).
On to `COc1ccc(C(=O)NC(=S)Nc2ccccc2N2CCN(S(C)(=O)=O)CC2)cc1OC`, for which the inhibition was -15.4% (inactive).
Consider `CCOc1ccc(NC(=O)C2CCCN(C(=O)Nc3ccccc3)C2)cc1` (centres undefined), for which the inhibition was 5.5% (inactive).
As to `CN1CC(c2ccccc2)C2(COc3ccccc3C2=O)C12C(=O)Nc1ccccc12` (centres undefined), the inhibition is -0.2% (inactive).
With `Cc1cc2c(c(=O)n1C)C(C(C)C)C(C#N)=C(N)O2` (centres undefined), the inhibition was 3.4% (inactive).
Turning to `COC(=O)c1ccc(C(=O)OC)c(NC(=S)N2CCCCC2)c1`, the inhibition is 8.4% (inactive).
`CCCCOc1ccc(C(=O)NCc2ccncc2)cc1`: the inhibition was -7.4% (inactive).
The value for `Cn1c(CNc2nc(-c3ccccc3)cs2)nnc1SCC(=O)c1ccccc1` was -14.8% (inactive).
For `COc1ccc(C(=O)c2c(C)oc3cc([N+](=O)[O-])c(O)c([N+](=O)[O-])c23)cc1` the value was -48.7% (inactive).
For `COc1ccc(OCC(=O)N2CCN(C(=O)c3cccs3)CC2)cc1` the value was 42.9% (active).
`Cc1ccc(C)n1-c1ccncc1`: the inhibition is 34.7% (active).
On to `Cc1ccc(S(=O)(=O)c2c(COC(=O)c3cccc(Cl)c3)c(-c3ccccc3)nn2C)cc1`, for which the inhibition was -7.8% (inactive).
